Sm TGR block: blocks Schistosoma mansoni thioredoxin glutathione reductase | Q962Y6 | purified TGR, DTNB reduction, TNB absorbance 405 nm | Potency, µM (top dose mostly 114 µM), inactives show at the highest dose activity change, negative = inhibition, actives largely listed as inhibitors | 3% of 360,000 active | AID 485364; also: nearly all actives have a fitted effect of over 60% in size
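First, TGR (20 nM dispensed) and NADPH were mixed with compound. Second, a 15 min room-temperature incubation followed. Third, further NADPH and then DTNB were added to start the reaction. Finally, TNB absorbance was monitored kinetically.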
AmpC inh no detg: inhibitors of E. coli AmpC beta-lactamase without detergent; AmpC nitrocefin hydrolysis, absorbance 480 nm, 0.0001% Triton; AID 485341; Potency, µM (highest dose often 57.1 µM), inactives show top-dose activity change, negative = inhibition, hits mostly inhibitors; 0.52% of 330,000 active;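 also: plate controls were no compound for no effect and no enzyme for full effect; nearly all actives have a fitted effect of over 20% in size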
Target sequence (P00811 whole entry, looked up): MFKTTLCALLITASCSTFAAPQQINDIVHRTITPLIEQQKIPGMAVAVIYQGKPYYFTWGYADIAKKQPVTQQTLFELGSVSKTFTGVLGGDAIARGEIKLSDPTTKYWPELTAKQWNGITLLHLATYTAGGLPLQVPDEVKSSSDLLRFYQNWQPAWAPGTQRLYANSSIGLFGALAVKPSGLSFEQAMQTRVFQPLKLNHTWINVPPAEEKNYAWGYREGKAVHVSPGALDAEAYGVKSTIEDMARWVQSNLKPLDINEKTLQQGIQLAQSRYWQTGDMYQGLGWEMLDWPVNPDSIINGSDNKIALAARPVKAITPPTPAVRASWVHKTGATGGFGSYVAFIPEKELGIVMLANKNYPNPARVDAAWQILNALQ
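20 mM phosphate pH 7.0 + 0.01% (detergent screen) or 0.0001% Triton X-100; 5.3 nM AmpC reagent; cpd preinc 15 min RT; nitrocefin (800 uM stock) to start; A480 q20 s × 4 min; Activity was normalised to no-enzyme and no-compound control wells.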
AmpC detergent: inhibitors of E. coli AmpC beta-lactamase with detergent | P00811 | AmpC hydrolysis of nitrocefin, absorbance 480 nm, 0.01% Triton | Potency, µM (top dose mostly 114 µM), for inactives: at the highest dose activity change, negative = inhibition, most hits filed as inhibitors | 0.041% of 370,000 active;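 also: 0% = no-compound wells and -100% = no-enzyme wells; nearly all actives have a fitted effect of over 25% in size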
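AmpC (5.3 nM in the dispensed reagent) in 20 mM phosphate pH 7.0 with 0.01% (detergent screen) or 0.0001% Triton X-100 was preincubated with compounds for 15 min at room temperature. Nitrocefin was then added from an 800 uM solution, and hydrolysis was followed at 480 nm.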
Active calls of the source: *; ? = inconclusive; . = no result given; [ ] = dose if it differs, or a comment. An excerpt weighted towards active compounds, which were near 3.3% of everything screened. Calls follow the shape of the dose curve; as a rule, active = well fitted curve in the direction sought with a large enough effect; inconclusive = small, poorly fitted or top-dose-only effect, or another doubt; inactive = no such curve, though single readings can be large; an effect the other way counts as inactive or inconclusive. Unless noted, % is scaled to controls: 0 for no effect and ±100 for the full control effect; potency is read from the fitted curve at half-maximal effect.

SMILES | Sm TGR block | AmpC inh no detg | AmpC detergent
Nc1cc(OCC(F)(F)F)cc([N+](=O)[O-])c1 | -2.8% | 0.5% | 0.8%
COCCNC(=O)CCCn1c(SCC(=O)NCc2ccc(C)cc2)nc2c(sc3ccccc32)c1=O | -5.1% | . | 10.6%
COc1ccc(N(C(=O)CCl)C(C(=O)NC2CCCCC2)c2cccnc2)cc1 (stereo not given) | 14.1µM* | 127.4% | -10.7%
CCOC(=O)c1ccc(NC(=O)Cn2ncc(Cl)c(Cl)c2=O)cc1 | 17.8µM* | -59.3% | -1.8%
CCOC(=O)c1ccc(NS(=O)(=O)c2ccc3c(c2)NC(=O)CCS3)cc1 | -3.9% | -31.5% | 3.1%
Cc1ccc(NC2CCCN(C(=O)c3cccs3)C2)cc1C (stereo not given) | -22.1% | 1.1% | 5.0%
Cc1ccc(C)c(N2CCN(C(=O)c3cc(S(=O)(=O)N4CCCCC4)cn3C)CC2)c1 | 7.4% | . | 19.2%
CCN(CC)CCCNC(=O)CSc1nc(C)cc(C)n1 | 6.8% | -1.0% | 3.4%
Cc1cccc(NC(=O)C(C)Oc2ccc(C)nc2[N+](=O)[O-])c1 (stereo not given) | . | -21.0% | .
Cc1ccc(-n2c(SCC(=O)NCCN3C(=O)CSC3=O)nnc2-c2ccccc2F)cc1 | -11.4% | 78.2% | -2.2%
Cc1cc(NS(=O)(=O)c2ccc(NC(=O)/C=C/c3ccco3)cc2)nc(C)n1 | 3.98µM* | -20.5% | -0.3%
COc1ccc(N=C2S/C(=C\c3cc(C)n(C)c3C)C(=O)N2C)cc1 | 50.1µM* | 83.5% | 4.2%
O=C(Cn1c(=O)oc2cc(S(=O)(=O)N3CCCC3)ccc21)N1CCN(c2ccccc2F)CC1 | 2.8% | -3.3% | -2.0%
CC1(C)CC(=O)C2=C(C1)OC1=C(C(=O)CC(C)(C)C1)C2c1ccc(O)c([N+](=O)[O-])c1 | -4.3% | -21.8% | 4.1%
COc1cccc(C(=O)Nc2nc(-c3nnn(-c4ccccc4C(F)(F)F)c3C)ns2)c1 | -3.8% | . | 3.0%
CCCC[n+]1c2ccccc2cc2ccccc21 | ? | -24.4% | 31.6µM*
Cc1ccc(S(=O)(=O)NC(C)C(=O)NC2CCCCCC2)cc1 (stereo not given) | -25.2% | -22.3% | -2.1%
O=C(NCc1ccco1)C1CCN(c2ccc(S(=O)(=O)N3CCOCC3)cc2[N+](=O)[O-])CC1 | 3.1% | -6.1% | 0.7%
CCOC(=O)c1cnn2c(C(F)(F)F)cc(-c3ccccc3)nc12 | 2.4% | 0.5% | -0.6%
CC1CCN(C(=O)COC(=O)c2nn(C)c(=O)c3ccccc23)CC1 | 3.5% | -9.1% | 6.2%
CCOC(=O)c1c(C)oc2c1cc(NS(=O)(=O)c1ccc(C(=O)O)cc1)c1ccccc12 | 28.2µM* | -42.5% | -14.6%
C=CCNC(=S)NNC(=O)c1ccc(C)c(Cl)c1 | . | -15.6% | 6.2%
CC(C)Cn1nc(NC(=O)c2ccco2)c2cc3ccccc3nc21 | 50.1µM* | 0.5% | 9.4%
Cc1cc(C)cc(C(=O)N2CC(=O)Nc3ccccc32)c1 | 7.4% | -0.7% | -2.6%
CN1CCN(NC(=O)c2cc(-c3ccc(Cl)s3)nc3ccccc23)CC1 | -6.0% | 22.2% | -4.9%
Cc1sc(-n2c(C)cc(/C=C3\SC(=S)NC3=O)c2C)c(C#N)c1C | -17.2% | 14.1µM* | -5.8%
CC(=O)c1c(C)oc2ccc(N(C(=O)Oc3ccccc3)S(=O)(=O)c3ccc(C(C)(C)C)cc3)cc12 | -5.4% | . | -4.5%
O=C(NC(NNc1ccc([N+](=O)[O-])cc1)(C(F)(F)F)C(F)(F)F)c1ccccc1Cl | ? | -26.5% | -6.9%
C/C=C\C=C/C(=O)Nc1cccc(C2=NOC3(C2)C[C@@H](C(N)=O)N(C(=O)/C=C/C=C\C)C3)c1 (stereo not given in full) | ? | 102.9% | -9.1%
COc1cc(/C=C/C(=O)c2c(O)cc(C)oc2=O)cc(OC)c1O | 100µM* | -0.1% | -9.2%
